In all, about 310,000 compounds went through this assay and about 14,000 (4.5%) showed an effect of 50% or more. The effect is printed as a negative number. The full list was thinned out, with strong results kept by preference.
Biological target: human ether-à-go-go-related gene (hERG) potassium channel (human, UniProt Q12809)
Assay: primary screen, population patch clamp on CHO cells stably expressing hERG; higher = less effect of the substance
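Note: peak tail current of the secondary pulse compared with the same well before compound.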

human ether-à-go-go-related gene (hERG) potassium channel, sequence (Q12809 whole entry, looked up): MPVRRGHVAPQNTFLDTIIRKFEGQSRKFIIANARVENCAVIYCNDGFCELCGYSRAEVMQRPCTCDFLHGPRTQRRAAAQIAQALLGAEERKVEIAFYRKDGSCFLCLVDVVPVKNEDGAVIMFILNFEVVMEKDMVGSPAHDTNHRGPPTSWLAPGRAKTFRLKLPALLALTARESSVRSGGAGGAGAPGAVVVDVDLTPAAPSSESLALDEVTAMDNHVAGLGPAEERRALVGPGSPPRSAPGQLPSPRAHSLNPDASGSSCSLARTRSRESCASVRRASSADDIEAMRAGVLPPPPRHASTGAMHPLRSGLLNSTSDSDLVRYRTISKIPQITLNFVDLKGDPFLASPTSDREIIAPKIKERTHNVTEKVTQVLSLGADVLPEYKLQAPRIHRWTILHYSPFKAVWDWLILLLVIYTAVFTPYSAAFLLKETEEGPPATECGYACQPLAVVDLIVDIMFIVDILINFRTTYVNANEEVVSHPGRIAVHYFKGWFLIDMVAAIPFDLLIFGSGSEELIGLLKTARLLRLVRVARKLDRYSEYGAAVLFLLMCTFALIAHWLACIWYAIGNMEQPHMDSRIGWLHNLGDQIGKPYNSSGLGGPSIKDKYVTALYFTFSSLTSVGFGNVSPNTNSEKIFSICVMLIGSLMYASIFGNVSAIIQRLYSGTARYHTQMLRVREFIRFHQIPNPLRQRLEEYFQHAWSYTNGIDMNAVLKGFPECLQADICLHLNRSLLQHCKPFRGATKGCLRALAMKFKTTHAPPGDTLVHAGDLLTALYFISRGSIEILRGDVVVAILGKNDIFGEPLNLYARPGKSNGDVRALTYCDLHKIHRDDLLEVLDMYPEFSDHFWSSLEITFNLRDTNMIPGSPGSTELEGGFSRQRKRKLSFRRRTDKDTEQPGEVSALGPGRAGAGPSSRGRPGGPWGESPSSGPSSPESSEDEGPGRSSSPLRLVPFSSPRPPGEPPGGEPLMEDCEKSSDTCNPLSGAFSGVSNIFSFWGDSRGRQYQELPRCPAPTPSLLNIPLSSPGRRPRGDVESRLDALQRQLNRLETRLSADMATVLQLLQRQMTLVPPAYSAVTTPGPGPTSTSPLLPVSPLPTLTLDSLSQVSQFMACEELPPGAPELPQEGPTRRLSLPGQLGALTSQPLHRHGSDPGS

| SMILES | hERG current change (%, negative = inhibition) at 10uM [%] |
| --- | --- |
| CN1CCN(Cc2nc3c(c(=O)n(C)c(=O)n3C)n2CCCc2ccccc2)CC1 | -13.4 |
| Cc1ccc(S(=O)(=O)Nc2ccc(-n3cnnn3)cc2)cc1 | -1.93 |
| CCOC(=O)c1ccc(N=Nc2c(C)c(C#N)c(O)[nH]c2=O)cc1 | 1.91 |
| CCOc1ccc(CCNC(=O)COC(=O)c2cccnc2OCC)cc1OCC | -1.87 |
| Cl.N[C@@H]1C[C@H]1c1ccccc1 | 14 |
| O=S(=O)(c1ccc(NC(=S)Nc2ccc3c(c2)OCO3)cc1)N1CCOCC1 | 13.1 |
| CC1CCC(NC(=O)c2cc(C3CC3)nn2-c2ccccc2)CC1 (centres unmarked) | -34.9 |
| Cc1[nH]c2ccccc2c1C(=O)C(C)OC(=O)c1ccccc1NCCO (centres unmarked) | 15 |
| COc1ccc(NS(=O)(=O)c2cccc(Cl)c2)cc1S(=O)(=O)N1CCCCC1 | 7.81 |
| CCOC(=O)C1CCCN(C/C=C/c2ccccc2[N+](=O)[O-])C1 (centres unmarked) | -68.2 |
| CCc1nnc(NC(=O)CN2CCN(c3nc(-c4ccccc4)cs3)CC2)s1 | -11.8 |
| CC(CC(=O)Nc1cc(S(=O)(=O)N2CCOCC2)ccc1OCC(F)(F)F)c1ccccc1 (centres unmarked) | -50.2 |
| O=C(c1sc2ccccc2c1Cl)N1CCN(CCc2ccccn2)CC1 | -60.5 |
| O=[N+]([O-])c1ccc(N2CCNCC2)c(Cl)c1 | -6.48 |
| O=C(CN1CCN(Cc2ccccc2)C1=O)NCCCN1CCOCC1 | 5.12 |
| O=C(CCN1C(=O)c2ccccc2C1=O)NCc1ccccc1 | 10.2 |
| Cc1ccc(S(=O)(=O)Nc2ccc3nc(-c4cccn4C)[nH]c3c2)cc1 | -79.3 |
| O=C(CCc1nc2ccccc2c(=O)[nH]1)Nc1nnc(SCc2ccc(F)cc2)s1 | 7.47 |
| S=C(Nc1ccccc1)N1CCN(C/C=C/c2ccccc2)CC1 | -8.71 |
| COc1cc(NC(=O)C/C(C)=N/NC(=O)C(=O)NC2CCCCC2)c(OC)cc1Cl | -91.2 |
| CCOc1cc(C=C2C(=O)NC(=O)NC2=O)ccc1OCC(=O)N1CCOCC1 | 7.28 |
| O=c1c2ccc(Cl)cc2[nH]c(=S)n1CCCN1CCOCC1 | -22.6 |
| CC(=O)N1CCN(c2ccc(NC(=O)c3ccc(Br)o3)cc2Cl)CC1 | -55.3 |
| CCOC(=O)C(NC(C)=O)(Nc1ccc(F)cc1)C(F)(F)F (centres unmarked) | -3.72 |
| O=C(c1ccccc1OCc1ccc(Cl)cc1)N1CCN(c2ccccn2)CC1 | -42.4 |
| Cc1onc(-c2ccccc2)c1C(=O)c1ccccc1 | 3.87 |
| O=C(c1noc2c1CCCC2)N1CCN(c2ccccc2)CC1 | -17.6 |

| SMILES | hERG current change (%, negative = inhibition) at 10uM [%] |
| --- | --- |
| COc1cc(-c2cc(C(=O)Nc3ccc(S(=O)(=O)Nc4ncccn4)cc3)c3ccccc3n2)cc(OC)c1OC | -7.01 |
| CCN(CC)C(=O)C1CCCN(C/C=C/c2ccccc2[N+](=O)[O-])C1 (centres unmarked) | -33 |
| COc1ccc(CN2CCN(C(c3ccc(F)cc3)c3ccc(F)cc3)CC2)c(OC)c1OC.Cl | -13.3 |
| O=C(CN1CCN(S(=O)(=O)c2ccccc2)CC1)NC1CC1 | 15.3 |
| COc1cccc(NC(=O)CN(C)C(=O)/C=C/c2cn(Cc3ccccc3)nc2-c2cccnc2)c1 | -59.4 |
| Cc1ccc(C(=O)NCC(=O)OCCOc2cccc(Cl)c2)cc1 | -7.72 |
| O=C(O)CCC(=O)N1CCN(c2nc(-c3ccccc3)c3ccccc3n2)CC1 | 13.7 |
| O=C(c1c[nH]c2ccccc12)N1CCOCC1 | 8.48 |
| CCO[C@@H]1OC(C(=O)NCc2nc3ccccc3[nH]2)=C[C@H](c2cn(C(C)=O)c3ccccc23)[C@H]1CCCO | -67.2 |
| CCCNC(=O)c1ccc(N2CCC3(CC2)CC(c2ccccc2)=NO3)c([N+](=O)[O-])c1 | -53 |
| COC(=O)C[C@H]1c2cc(F)cc(F)c2S(=O)(=O)N1C1CCN(Cc2ccccc2)CC1 | -32 |
| C1CCc2c(nc3nnnn3c2N2CCOCC2)C1 | -3.03 |
| O=C(CN1CCOCC1)Nc1cc(Cl)ccc1Cl | -32.5 |
| O=C(COc1ccc(-n2cnnn2)cc1)NCCc1ccc(F)cc1 | -51.5 |
| CC1CCN(CCCCOc2ccccc2[N+](=O)[O-])CC1.O=C(O)C(=O)O | -26.3 |
| Cc1nn(-c2ccccc2)c(Cl)c1/C=N/Nc1ccc(Cl)c(C(=O)O)c1 | 21.3 |
| Cn1c(NCc2ccco2)nc2ccccc21 | -10.2 |
| Cc1cccc(-c2ncc(CN3CCN(C4CCCC4)C(CCO)C3)cn2)c1 (centres unmarked) | -46.7 |
| C#Cc1ccc([C@@H]2C=C(C(=O)NCc3ccccc3)O[C@H](OCc3ccc(CO)cc3)C2)cc1 | 6.15 |
| Cc1ccc(-c2nn(C)c(=O)c3ccccc23)cc1S(=O)(=O)NCCN(C)C | 4.35 |
| COc1ccc(C(=O)NNC(=O)c2ccc(C(C)(C)C)cc2)cc1 | 4.1 |
| CCC(=O)Nc1ccccc1C(=O)OCc1ccc(C(=O)c2ccccc2)cc1 | -16.1 |
| Cc1ccc(-c2[nH]nc3c2C(c2ccsc2)C(C#N)=C(N)O3)cc1 (centres unmarked) | -18.9 |
| COc1ccc(Cc2nc3ccc(C(=O)N(C)CCn4ccnc4)cc3o2)cc1OC | 15.5 |
| O=C(Nc1ccccc1)NC1CCN(Cc2c(F)cccc2Cl)CC1 | 7.91 |
| CCN(C)Cc1c(C(=O)N2CCc3ccccc3C2)nc2ccc(Cl)cn12 | -31.1 |

Source: PMC4336329 (PLoS ONE, 2015)
